Measured values taken from PubChem BioAssay (NCI).
“And” between values parts separate entries of the source, which are not always exact repeats. Equal entries are not always repeated. This is part of a sample that, as a whole, favours compounds with a hit. Of some 79,000 tested, about 15% had one in any assay. The source made the active and inactive calls. Cut-off read from the data, not from the text of the source: active = growth inhibition above about 70%; inactive = the rest.

Key:
[1] = NCI Yeast Anticancer Drug Screen. Data for the rad50 strain (AID 155);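 note: 0% = growth of vehicle-only cultures of the same strain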; conditions: S. cerevisiae rad50 strain growth inhibition; at 50.0 µM; hits give high values
Outline: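 A DNA repair-deficient yeast mutant serves as the test organism; compound-induced growth inhibition is calculated against vehicle-treated cells.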

[2] = NCI Yeast Anticancer Drug Screen. Data for the mec2-1 strain (AID 157); conditions: S. cerevisiae mec2-1 strain, at 50.0 µM, hits give high values
Outline: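 Strain: mec2-1 (DNA repair/cell cycle alteration). Compound exposure, then growth measured; inhibition expressed relative to vehicle.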

[3] = NCI Yeast Anticancer Drug Screen. Data for the sgs1 mgt1 strain (AID 161);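 note: 0% = growth of cultures given vehicle only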; conditions: S. cerevisiae sgs1 mgt1 strain, at 50.0 µM, hits give high values
Outline: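 Mutant yeast exposed to compound; growth scored against vehicle-only wells.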

[4] = NCI Yeast Anticancer Drug Screen. Data for the cln2 rad14 strain (AID 165);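 note: 0% = growth equal to vehicle treated cultures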; conditions: S. cerevisiae cln2 rad14 strain, at 50.0 µM, hits give high values
Outline: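 Compounds are applied to the cln2 rad14 yeast strain, and growth is then compared with that of vehicle-treated cultures to give inhibition.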

[5] = NCI Yeast Anticancer Drug Screen. Data for the bub3 strain (AID 167); conditions: S. cerevisiae bub3 mutant strain, at 50.0 µM, hits give high values
Outline: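 Inhibition values come from growth of compound-treated mutant yeast normalised to vehicle-treated controls.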

[6] = NCI Yeast Anticancer Drug Screen. Data for the mlh1 rad18 strain (AID 175); conditions: S. cerevisiae mlh1 rad18 strain growth inhibition; at 50.0 µM; hits give high values
Outline: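 Read-out is yeast growth inhibition, calculated against vehicle-only controls. The compound was applied to a strain engineered with DNA damage repair alterations.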

Measured: growth inhibition

Nc1ncnc2c1ncn2C1OC(CO)C2NP(=O)(N(CCCl)CCCl)OC21 (stereo not drawn)
inactive: [1] 6.1% and 16.9% | [2] -6.2% and 1.7% | [3] -22.1% and -19.3% | [4] -8.1% and 5.15% | [5] -6.15% and -15.6% | [6] -38% and -8.55%

OC(Br)C1C(c2ccccc2)N1C1CCCCC1 (stereo not drawn)
inactive: [1] -2% | [2] 18.4% | [3] -3.35% | [4] -11.2% | [5] 0.15% | [6] 7.4%

CC(=O)[O-].Cn1ccnc1CNCc1nccn1C.[Cu+2].[O-][Cl+3]([O-])([O-])[O-]
inactive: [1] 18.9% | [2] 3.2% | [3] 3.3% | [4] 18.6% | [5] -1.4% | [6] 5.25%

COc1ccc(CC2OC3(CCCCC3)CC3CCCCN32)cc1 (stereo not drawn)
inactive: [1] 23.2% | [2] 13.9% | [3] 11.5% | [4] 7.65% | [5] -5.6% | [6] 6%

CC(CC(C)(C)C)C(=O)Cl (stereo not drawn)
inactive: [1] 7.85% | [2] -2.7% | [3] 5.35% | [4] 10.9% | [5] 4.15% | [6] 23.4%

Oc1ccc(CCNCc2cc3c(cc2Br)OCO3)cc1
inactive: [1] 18.7% | [2] 12% | [3] -11.1% | [4] 1.2% | [5] 32.9% | [6] 21.9%

O=NNc1ncccn1
inactive: [1] -20.2% | [2] -11.7% | [3] 3.7% | [4] 4.3% | [5] -0.2% | [6] -23%

COC1/C=C/C=C(/C)Cc2cc(O)c(Cl)c(c2)N(C)C(=O)CC(OC(=O)C(C)C)C2(C)OC2C(C)C2CC1(O)NC(=O)O2 (stereo not drawn)
inactive: [1] -9.05% | [2] -11.2% | [3] -15.8% | [4] -9.15% | [5] -6.2% | [6] -53%

O=P1(N2CCOCC2)OC(c2ccccc2)=CCN1c1ccc(Cl)cc1 (stereo not drawn)
inactive: [1] -8.9% | [2] 1.3% | [3] -1.85% | [4] -20.1% | [5] 5.2% | [6] 6.55%

N#CC(C#N)c1ccccc1
inactive: [1] 29.1% | [2] 2.6% | [3] 3.5% | [4] -4.05% | [5] 8.75% | [6] 1.2%

CCC(CC)CNC(=O)C(C)Br (stereo not drawn)
inactive: [1] 2.05% | [2] 1.85% | [3] -1.95% | [4] 3.05% | [5] 7.2% | [6] -3.65%

C/C=C1/CC(C)C(C)(O)C(=O)OCC2CCN3CCC(OC1=O)C23 (stereo not drawn)
inactive: [1] 13.5% | [2] -1.75% | [3] 6.8% | [4] 8.05% | [5] 23.1% | [6] 18.4%

O=C(Nc1cccc(Cl)c1)OCC(Cl)(Cl)Cl
active: [1] 99.6% | [2] 99.8% | [3] 99.4% | [4] 99.8% | [5] 99.3% | [6] 99.7%

COc1cc(C(CC(C)=O)c2cc3c(cc2OC(C)=O)OCO3)cc(OC)c1OC (stereo not drawn) (tested in a mixture with another compound)
inactive: [1] 5.1% | [2] 8.6% | [3] 17.2% | [4] 2.45% | [5] 5.15% | [6] 23.8%

N#CC(c1ccccc1)N1CCCN(C(C#N)c2ccccc2)C1c1ccc(N(CCCl)CCCl)cc1 (stereo not drawn)
inactive: [1] 11.1% | [2] -1.5% | [3] 2.25% | [4] -17.3% | [5] -0.9% | [6] 9.65%

S=P(NNc1ccccc1)(NNc1ccccc1)c1ccc(Cl)cc1
inactive: [2] -33.1% | [5] 34.6%
active: [1] 75.4% | [3] 81.9% | [4] 82.3% | [6] 83.2%

CCOC(=O)NP(=O)(Nc1ccccc1)Nc1ccccc1
inactive: [1] 21.2% | [2] -8.05% | [3] -3.5% | [4] 5.7% | [5] -5.1% | [6] -5%

CN1CC(C(=O)NO)C=C2c3cccc4[nH]cc(c34)CC21 (stereo not drawn)
inactive: [1] 8.8% | [2] 42.5% | [3] 23.5% | [4] -3.7% | [5] 41.5% | [6] 14.4%

COC(=O)c1nc(-c2ccc3c(n2)C(=O)C(N)=C(OC)C3=O)c(N)c(-c2ccc(OC)c(OC)c2O)c1C
inactive: [1] 58% | [2] 7.25% | [3] 36.1% | [4] 26.2% | [5] 23.2% | [6] 47.5%

Oc1cc(Cl)c(O)c(Cl)c1
inactive: [1] 2.9% | [2] -2.05% | [3] 4.15% | [4] -37.9% | [5] -20.2% | [6] -7.55%

CC(C)=CC1C(C(=O)OCCOc2ccccc2)C1(C)C (stereo not drawn)
inactive: [1] -0.75% | [2] -6.5% | [3] 10.2% | [4] -26.6% | [5] -13.6% | [6] -2.05%

CC(C)(O)C1=CC23CC(C)(C(=O)O)C4CCCCC4(C)C2CC1OO3 (stereo not drawn)
inactive: [1] 21.4% | [2] -7.3% | [3] 32% | [4] 11.4% | [5] -10.3% | [6] 25.4%

COc1cc(C2c3cc4c(cc3OC(NNS(=O)(=O)c3ccc(C)cc3)C2C)OCO4)cc(OC)c1O (stereo not drawn)
inactive: [1] -3.5% | [2] -7.8% | [3] -15.8% | [4] 0.15% | [5] -12.5% | [6] 1.6%

Cc1ccc(S(=O)(=O)CC([Se]C#N)c2ccccc2)cc1 (stereo not drawn)
inactive: [1] -21.1% | [2] 2.2% | [3] -15.1% | [4] -3.9% | [5] -6.1% | [6] 1.45%

CC(C)CCCC(C)[C@H]1CCC2[C@@H]3CCC4Cc5nc6c(nc5C[C@]4(C)C3CC[C@@]21C)CC1CC[C@@H]2C(CC[C@@]3(C)C2CC[C@@H]3O)[C@@]1(C)C6 (stereo partly drawn)
inactive: [1] -7.05% | [2] -37.7% | [3] -12% | [4] -7.9% | [5] 12.8% | [6] 7.95%

NC1C[S][Sn][O]C1=O (stereo not drawn)
inactive: [1] 14.2% | [2] 14.3% | [3] 3.2% | [4] -21.4% | [5] 4.9% | [6] 14.6%

CC(=O)OC1CC(OC2C(O)CC(OC3C(O)CC(OC4CCC5(C)C(CCC6C5CC(O)C5(C)C(C7=CC(=O)OC7)CCC65O)C4)OC3C)OC2C)OC(C)C1OC1OC(CO)C(O)C(O)C1O (stereo not drawn)
inactive: [1] 6.05% | [2] -15.4% | [3] -25.1% | [4] 5% | [5] 5.7% | [6] 10.6%

O=S(=O)(O)c1ccc(CBr)cc1
inactive: [1] -27.6% | [2] -27.6% | [3] 0.6% | [4] -36.4% | [5] -3.5% | [6] -6.85%

N#Cc1ccc(CCl)cc1
inactive: [1] 39.1% | [2] 7.55% | [3] 7.45% | [4] -6.05% | [5] 2.95% | [6] 41.7%

CC(=O)NC(ON1C(=O)COc2ccccc21)C(Cl)(Cl)Cl (stereo not drawn)
inactive: [1] 27.6% | [2] -16.8% | [3] -13.2% | [4] 10.2% | [5] 26.6% | [6] 7.95%

CC(=O)OCC12CCC(C)=CC1OC1C(N(C)C)C(O)C2(C)C12CO2 (stereo not drawn)
inactive: [1] 33.1% | [2] 49.6% | [3] 16.5% | [4] 39.1% | [5] 18.4% | [6] -16.9%

C[CH2][Sn]([CH2]C)([O]c1cccccc1=O)[O]c1cccccc1=O
active: [1] 87.1% | [3] 94.2%
inactive: [2] 18.8% | [4] -15.6% | [5] 7.8% | [6] 52.5%

COc1cccc(C2(C#N)CCN(C)CC2)c1
inactive: [1] 28.1% | [2] 23.1% | [3] 22.7% | [4] -7.45% | [5] 12.7% | [6] 62.5%

C=Cc1cc(OC)c2c(c1)c(=O)oc1c2cc(OC)c2c(O)ccc(C3OC(C(C)O)C(O)C3O)c21 (stereo not drawn)
active: [1] 88% | [2] 91.7% | [3] 89.1% | [4] 90.2% | [5] 90% | [6] 89.3%

O=C(Oc1ccc(S(=O)(=O)F)cc1Cl)c1ccccc1Cl
active: [1] 99.4% | [2] 99.6% | [3] 99.5% | [4] 99.3% | [5] 99.4% | [6] 99.4%

CCCN(CCC)c1c([N+](=O)[O-])cc(C(=O)N(CC)CC)cc1[N+](=O)[O-]
inactive: [1] 40.6% | [2] 29.8% | [3] 37.4% | [4] 13.8% | [5] 34.1% | [6] 11.3%

O=NN1CCOC1=NC1CCCCC1
inactive: [1] -3.65% | [2] -12.2% | [3] -11.2% | [4] -63% | [5] -22.7% | [6] -9%

CC1(C)N=C(N)N=C(N)N1c1ccc(CCc2cccc(Cl)c2S(=O)(=O)F)c(Cl)c1
active: [1] 99.5% | [2] 99.7% | [3] 99.7% | [4] 99.3% | [5] 99% | [6] 99.5%
